ERa SRC1 inh: ERα–SRC-1 coactivator interaction inhibitors, primary screen, biochemical, TR-FRET, ERα LBD, estradiol-bound. 86,000 tested, 1.7% active. Estrogen receptor (Homo sapiens), P03372. inhibition, % at 25.6 µM. TR-FRET ER-alpha LBD / SRC-1 peptide. AID 629, 2007; in the data active = inhibition above about 50%
MT1-MMP txn act: MT1-MMP promoter reporter activation – cell-based, luciferase luminescence, primary screen; AID 750, 2007; activation factor at 10 µM; 86,000 tested, 0.16% active; HT1080 MT1-MMP promoter luciferase reporter, overnight; stronger effect = higher value;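 active = activation factor of at least 2 for MT1-MMP transcription at 10 µM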
ERb coact inh: inhibitors of ERβ-SRC1 coactivator interaction, primary screen, biochemical, TR-FRET, ERβ LBD, SRC-1 peptide. Estrogen receptor beta (Homo sapiens), Q92731. 86,000 tested, 1.3% active. AID 633, 2007. TR-FRET ER-beta LBD / SRC1-Cy5 peptide binding; receptor agonist-loaded with 1 µM estradiol. inhibition, % at 25.6 µM;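 active = compounds whose percent inhibition of the receptor-coactivator binding signal exceeds about 50% in the single-dose screen, limit read from the data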
ERa coact pot: enhancers of ERα–SRC-1 coactivator binding, primary screen, biochemical, TR-FRET, ERα LBD, low estradiol; coactivator binding (% of control), % at 25.6 µM; 86,000 tested, 1.3% active; AID 639, 2007; TR-FRET ERalpha-LBD/SRC-Cy5 coactivator binding, 2 h; 100 = basal binding, no effect; in the data active = activity above about 200%;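 also: binding measured in presence of low estradiol as agonist stimulus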
hDAT+cocaine: changed hDAT dopamine uptake under cocaine IC80, either direction, primary screen, cocaine antagonist project, cell-based, LLC-PK1 hDAT, [14C]-dopamine uptake, MLSMR; Sodium-dependent dopamine transporter (Homo sapiens), Q01959; LLC-PK1 hDAT cells, [14C]-dopamine uptake with cocaine IC80; actives deviate in either direction; B-score at 10 µM; 110,000 tested, 1.3% active; AID 449768, 2010;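 active = Z score or B-score, a plate-position-corrected score, falls beyond the plate's 99.7% confidence bounds, in either direction; inactive = both scores lie inside the 99.7% bounds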
Target sequence (Q01959 whole entry, looked up): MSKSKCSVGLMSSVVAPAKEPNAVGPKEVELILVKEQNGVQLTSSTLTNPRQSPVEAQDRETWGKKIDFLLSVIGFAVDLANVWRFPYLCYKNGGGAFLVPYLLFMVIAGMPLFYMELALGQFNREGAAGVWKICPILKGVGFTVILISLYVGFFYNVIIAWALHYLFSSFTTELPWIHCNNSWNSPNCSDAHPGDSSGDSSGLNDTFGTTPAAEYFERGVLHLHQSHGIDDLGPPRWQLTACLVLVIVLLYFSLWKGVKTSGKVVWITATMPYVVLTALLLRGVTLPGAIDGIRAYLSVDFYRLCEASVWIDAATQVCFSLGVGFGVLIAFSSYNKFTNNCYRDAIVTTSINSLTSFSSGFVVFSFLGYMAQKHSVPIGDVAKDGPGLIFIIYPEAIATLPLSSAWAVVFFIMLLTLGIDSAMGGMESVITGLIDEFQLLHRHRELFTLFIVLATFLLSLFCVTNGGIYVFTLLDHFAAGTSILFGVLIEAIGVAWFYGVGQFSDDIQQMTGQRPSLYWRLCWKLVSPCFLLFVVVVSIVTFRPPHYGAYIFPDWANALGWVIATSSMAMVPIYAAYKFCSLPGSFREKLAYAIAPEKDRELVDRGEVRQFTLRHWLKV
Hits are given with their value; i = inactive; nt = no result shown; [ ] = dose if it differs, or a comment. Rows were chosen to be rich in hits. Some 3.8% of all compounds tested hit in one or more screens of this group.

SMILES | ERa SRC1 inh | MT1-MMP txn act | ERb coact inh | ERa coact pot | hDAT+cocaine
C=C(CC1(C(C)NP(=O)(c2ccccc2)c2ccccc2)CC1)c1ccccc1 (configuration not stated) | nt | i | nt | nt | nt
CC/C(=C\C=C\[C@@H]1C=C[C@@H]2CCC[C@H]2[C@@H]1C(=O)c1ccc[nH]1)[C@@H]1O[C@@H]([C@@H](C)C(=O)O)CC[C@@H]1C | i | i | i | i | -4
CC(C)(C)P(=O)(c1ccncc1)N1CCCC1 (configuration not stated) | i | i | i | i | 6.2
CS(=O)(=O)c1ccc(C2=C(c3ccccc3)C(=O)OC2)cc1 | nt | nt | nt | nt | i
C[C@H]1O[C@@H](O[C@H]2[C@@H](O)C[C@H](O[C@H]3[C@@H](O)C[C@H](O[C@H]4CC[C@@]5(C)[C@H](CC[C@@H]6[C@@H]5CC[C@]5(C)[C@@H](C7=CC(=O)OC7)CC[C@]65O)C4)O[C@@H]3C)O[C@@H]2C)C[C@H](O)[C@@H]1O | nt | nt | nt | nt | -7.2
CCOc1ccc2[nH]c(=O)c(CN(CCO)C3(c4nnnn4C4CCCCC4)CCCCC3)cc2c1 | i | i | i | 239 | nt
c1ccc2cc3cc4ccccc4cc3cc2c1 | i | i | i | i | nt
CCCN1[C@H](C(=O)OC)C[C@@H]2CC[C@@H](O)C[C@@H]21 | nt | i | nt | nt | nt
CN1CC[C@@H](c2ccc(F)cc2)[C@H](COc2ccc3c(c2)OCO3)C1 | nt | nt | nt | nt | i
O=C(N/N=C1/CN2CCC1CC2)c1cc2ccccc2cc1O | i | i | i | i | -8.2
CN1CCN(c2ccc(N)cc2)CC1 | 84[fluorescence artefact?] | i | 91[fluorescence artefact?] | i | i
C=C1[C@@H](OC(C)=O)[C@]23C[C@@H]1[C@@H](OC(C)=O)CC2[C@]12C4C[C@H]3[C@H]1N(CC)C[C@]4(C)CC[C@@H]2O (some centres not stated) | nt | nt | nt | nt | i
COC(=O)C1=C(c2cccc(OC)c2OC)C[C@@H]2CC[C@H]1N2C(=O)NCCCOC(C)C | nt | nt | nt | nt | i
CC(C)C/C(=N/O)c1c[nH]c2ccccc12 | i | i | i | i | 4.2
C[C@@H]1O[C@@H](O[C@H]2C[C@@H](O)[C@]3(CO)[C@H]4[C@H](O)C[C@]5(C)[C@@H](C6=CC(=O)OC6)CC[C@]5(O)[C@@H]4CC[C@]3(O)C2)[C@H](O)[C@H](O)[C@H]1O | nt | nt | nt | nt | -6.6
CCCc1cc2c(n1Cc1cccc(Cl)c1)C(C)C1CN(C(=O)c3ccccc3)C(C)(C(=O)OC)C21 (configuration not stated) | nt | i | nt | nt | nt
COC1C(OC(=O)c2ccc(C)[nH]2)C(O)C(Oc2ccc3c(O)c(NC(=O)c4ccc(O)c(CC=C(C)C)c4)c(=O)oc3c2Cl)OC1(C)C (configuration not stated) | nt | nt | nt | nt | i
COC(=O)C1=C(c2cccc(OC)c2OC)C[C@@H]2CC[C@H]1N2C(=O)N1CCCC1 | nt | nt | nt | nt | i
CNCC1(c2ccccc2)CCCC1 | i | i | i | i | -7.4
C=C(C)[C@@]12OC3(c4ccccc4)O[C@@H]1C1[C@@H]4O[C@]4(CO)[C@@H](O)[C@]4(O)C(=O)C(C)=C[C@H]4[C@@]1(O3)[C@H](C)[C@H]2OC(=O)/C=C/C=C/c1ccccc1 (some centres not stated) | nt | nt | nt | nt | -6.3
COc1ccc(OCC(=O)N2CCN(Cc3c[nH]c4ccccc34)CC2)cc1 | i | i | i | i | 4.3
COC(=O)[C@@H]1C[C@@]2(O)[C@@H](O)[C@@H](O)[C@@H](O)C[C@H]2N1Cc1cccnc1 | nt | i | nt | nt | nt
CC1CCC(NCC(O)c2ccccc2)CC1 (configuration not stated) | i | i | i | 294[fluorescence artefact?] | i
O=P1(NCc2ccco2)COc2ccccc2OC1 | i | i | i | 211[fluorescence artefact?] | i
CCC1(CCc2ccncc2)C(=O)NC(=O)NC1=O | i | nt | i | i | i
SMILES | ERa SRC1 inh | MT1-MMP txn act | ERb coact inh | ERa coact pot | hDAT+cocaine
CCC1=CCN(CCc2c(C)[nH]c3ccccc23)CC1 | nt | nt | nt | nt | i
CCN(CC)C1=NC(=[N+](CC)CC)c2ccccc21 | i | i | i | i | -3
O=P1(NC2CCCC2)COc2ccccc2OC1 | i | i | i | i | i
CC(C)(C)c1ccc(S(=O)(=O)N2CC3CC(C2)c2cccc(=O)n2C3)cc1 (configuration not stated) | i | i | i | i | 2.4
C[C@]12CCC(=O)C=C1CCC1C2CC[C@@]2(C)C1CC[C@@]2(O)CC#N (some centres not stated) | i | i | 54 | i | i
Cn1cccc1CN1CCN(C(=O)COc2ccccc2)CC1 | i | i | 93[fluorescence artefact?] | i | i
CCNCC1(c2ccc(OC)c(OC)c2)CCCC1 | i | i | i | i | i
CC(C(=O)c1c[nH]c2ccccc12)N1CCSCC1 (configuration not stated) | i | i | i | i | i
CNC(=O)[C@H]1C[C@@H]1[C@H](NP(=O)(c1ccccc1)c1ccccc1)c1ccccc1 | nt | i | nt | nt | nt
CCN(CC)P(=O)(NC(=O)C(Cl)(Cl)Cl)N(CC)CC.[Cl-].[Cl-].[Cl-].[Nd+3] | 69[fluorescence artefact?] | i | 50[fluorescence artefact?] | i | i
Cc1ccc(CN2CC3CC(C2)c2cccc(=O)n2C3)cc1 (configuration not stated) | i | i | i | i | i
COc1ccc2[nH]c(C)c(CCN3CCC(=O)C(C)C3C)c2c1 (configuration not stated) | i | i | 64[fluorescence artefact?] | i | i
COC(=O)C1=C(c2cc3ccccc3s2)C[C@@H]2CC[C@H]1N2C(=O)N1CCC(C)CC1 | nt | nt | nt | nt | i
